AMA1 RON2 block: qHTS for Inhibitors of AMA1-RON; Towards Development of Antimalarial Drug Lead: Primary Screen | actives 0.2% (n = 360,000) | Potency, µM (highest dose often 58.2 µM), for inactives: at the highest dose activity change, negative = inhibition, actives largely listed as inhibitors | AlphaScreen AMA1-biotinylated RON2 peptide binding;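 note: 0% = vehicle wells and -100% = peptide control; nearly all actives have a fitted effect of over 45% in size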
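AMA1 (3D7) with his tag at 25 nM final met compounds first, then biotinylated RON2 peptide at 25 nM; detection used donor plus acceptor beads, 10 µg/mL apiece, read by AlphaScreen after 30 min at room temperature.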
HCV inh: qHTS Assay for Inhibitors of Hepatitis C Virus (HCV); Huh7.5.1 HCVcc-Cre infection, luciferase reporter, 44 h; Potency, µM (titrated, usually from 41.8 µM), without a hit: at the highest dose activity change, negative = inhibition, most hits filed as inhibitors; actives 3.4% (n = 340,000); note: % is set by controls: 0 for no effect and ±100 for the full control effect
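Seed cells (1,000/well) for 4 h; treat with compound and infect with HCVcc-Cre, moi about 0.5. Incubate 44 h, then detect luciferase activity.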
Pf growth 96h: Primary qHTS for delayed death inhibitors of the malarial parasite plastid, 96 hour incubation; AID 504834, 2011; actives 6.9% (n = 320,000); Potency, µM (doses to about 28.7 µM), without a hit: top-dose activity change, negative = inhibition, most hits filed as inhibitors; P. falciparum luciferase reporter growth, 96 h; note: % is set by controls: 0 for no effect and ±100 for the full control effect
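Readout is luminescence from an integrated firefly luciferase in P. falciparum. Red cells, 2% hematocrit and 0.05% parasitemia final, were cultured with compound through two parasite generations (96 hours) at 37 C, 5% CO2.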
SARS PLP yeast: qHTS of Yeast-based Assay for SARS-CoV PLP; Potency, µM (top dose mostly 32.9 µM), for the others: top-dose activity, positive = growth rescue, hits mostly activators; S. cerevisiae expressing SARS-CoV PLpro, growth rescue; AID 485353, 2010; actives 0.19% (n = 330,000); calls by dose curve; note: 0% is about no effect; nearly all actives have a fitted effect of over 55% in size
NS1 function inh: qHTS Assay for Inhibitors of Influenza NS1 Protein Function | Potency, µM (doses to about 46.1 µM), inactives show top-dose activity, positive = more growth | actives 0.4% (n = 270,000); calls by dose curve; note: actives are rising curves; nearly all actives have a fitted effect of over 50% in size
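S. cerevisiae expressing influenza A NS1, grown in glucose, washed, then diluted 1:100 into pH 6.0 -URA galactose medium with 23 nl compound. Growth recovery read as OD600; NS1-free strain serves as control.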
Pf growth 48h: Primary qHTS for delayed death inhibitors of the malarial parasite plastid, 48 hour incubation. actives 5.9% (n = 310,000). P. falciparum luciferase growth in erythrocytes, 48 h. Potency, µM (titrated, usually from 28.7 µM), without a hit: at the top dose activity change, negative = inhibition, actives largely listed as inhibitors; note: % is set by controls: 0 for no effect and ±100 for the full control effect
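First compound was added to culture medium, then infected red cells at 0.1% parasitemia and 2% hematocrit (final). After incubation at 37 C under 5% CO2, luciferase detection reagent was dispensed and light output recorded.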
Active calls of the source: *; ? = inconclusive; nt = no result shown; [ ] = dose if it differs, or a comment. The list is not random: actives were taken first. Their share in the collection is about 12%. Unless noted, calls come from the whole dose curve; as a rule, active = well fitted curve in the direction sought with a large enough effect; inconclusive = small, poorly fitted or top-dose-only effect, or another doubt; inactive = no such curve, though single readings can be large; an effect the other way counts as inactive or inconclusive. Potency is the fitted concentration of half-maximal effect.

SMILES	AMA1 RON2 block	HCV inh	Pf growth 96h	SARS PLP yeast	NS1 function inh	Pf growth 48h
CCOc1ccc(OCc2ccc(C(=O)NCc3cccnc3)o2)cc1	-1%	?	?	-1%	10%	0%
COc1ccccc1-n1c(CNc2c(C)cccc2C)nnc1SCC(=O)N1CCOCC1	36%	3%	12µM*	0%	-4%	-2%
Cc1ccc(C)c(C(=O)CN2C3=NCCCN3c3ccccc32)c1	-5%	?	9.3µM*	?	3%	7.4µM*
CC1=NN(c2nc(-c3ccc(C)cc3)cs2)C(=O)C1N=Nc1ccccc1O (stereo unspecified)	47%	10µM*	12%	-1%	4%	?
COc1cc(CNCc2ccccn2)ccc1OCc1c(Cl)cccc1Cl	6%	11µM*	?	-1%	-46%	?
O=C(C1CCCN(S(=O)(=O)c2ccccc2)C1)N1CCN(c2ccccc2)CC1 (stereo unspecified)	-15%	?	19%	8%	-1%	?
CC(C)(C)C1CCC(C(=O)Nc2ccc(N3CCOCC3)cc2N2CCOCC2)CC1 (stereo unspecified)	-1%	-4%	?	-2%	nt	10µM*
COc1ccccc1NC(=O)Nc1nc(CC(=O)NCc2ccc(F)cc2)cs1	-23%	7.1µM*	?	-4%	nt	?
Cc1cc(CNC(=O)c2cc(-c3ccccc3)nc3ccccc23)nn1C	13%	-13%	1%	0%	-9%	-12%
CN1CCN(NC(=S)NC(C)(C)CC(C)(C)C)CC1	1%	16%	9%	2%	nt	-29%
O=C(Nc1ccc(N2CCOCC2)c(Cl)c1)c1ccc(Br)o1	32%	10µM*	19%	-28%	-39%	?
O=C(NCCCn1ccnc1)c1nn2c(C(F)(F)F)cc(-c3ccccc3)nc2c1Cl	-9%	10µM*	-10%	-5%	nt	15µM*
CCNC(=S)N/N=C(\C)c1cccc(C(F)(F)F)c1	29%	?	12µM*	?	nt	9%
COc1ccccc1NC1CCCCC1NS(=O)(=O)c1ccccc1 (stereo unspecified)	-11%	-3%	?	7%	11%	-13%
Fc1cccc(Cc2c(-c3cccc(Cl)c3)nc3ccc(Cl)cn23)c1	9%	nt	nt	nt	nt	nt
CN(C)c1ccc(C(=O)c2ccc(N(C)C)cc2)cc1	-11%	?	103%	-14%	-6%	nt
CC(C)(C)c1ccc(/C=N/n2cnnc2)cc1	2%	19%	?	-3%	-2%	-22%
O=C(COC(=O)C1CSC2(c3ccc(F)cc3)CCC(=O)N12)NC(=O)NC1CCCC1 (stereo unspecified)	13%	-6%	15%	2%	nt	1%
CCN(C[C@H]1N[C@@](CC)(C(=O)OC)[C@H]2C(=O)N(C)C(=O)[C@@H]12)C(=O)Nc1ccc(C)cc1	18%	3.2µM*	nt	-3%	nt	nt
Cc1c(C(=O)NCc2ccc3c(c2)OCO3)oc2ccc(S(=O)(=O)N3CCCC3)cc12	-8%	?	?	-4%	-39%	12µM*
CCOC(=O)C1CCCN(S(=O)(=O)c2ccc(S(=O)(=O)N3CCCC3)cc2)C1 (stereo unspecified)	31%	1.4µM*	-16%	2%	nt	?
CC1CCN(C(=O)c2ncn3c2c(=O)[nH]c2ccc(Br)cc23)CC1	0%	nt	nt	nt	nt	nt
CCc1ccc(CN(C)C(=O)c2cc(COc3ccc(OC)cc3Cl)on2)nc1	24%	-25%	7%	0%	-45%	29%
CC(C)[C@H](NC(=O)c1ccc(Cl)cc1Cl)C(=O)NNC(=O)c1ccco1	27%	4%	nt	0%	nt	nt
O=C(NCC(c1ccco1)N1CCCCC1)c1cccc(S(=O)(=O)Nc2ccc(F)cc2)c1 (stereo unspecified)	13%	?	?	-1%	nt	10µM*
SMILES	AMA1 RON2 block	HCV inh	Pf growth 96h	SARS PLP yeast	NS1 function inh	Pf growth 48h
CC(C)CNC(=O)c1cc2nc(C3CC3)cc(C(F)(F)F)n2n1	-1%	7.9µM*	nt	nt	nt	nt
CCOC(=O)N1CCN(C(=O)CSc2nnc(CNC(=O)c3c(F)cccc3Cl)o2)CC1	0%	9%	12µM*	-5%	7%	14%
O=Cc1ccc(Sc2ncccn2)o1	11%	7%	23%	4%	nt	11%
O=C(c1cn(Cc2ccccc2)nc1-c1ccccc1)N1CCN(c2ccccn2)CC1	-4%	?	?	3%	nt	15µM*
Cc1ccc(NC(=O)CSc2nc(NS(=O)(=O)c3ccccc3)cc(=O)[nH]2)cc1	5%	21%	3.7µM*	0%	7%	nt
COc1ccc(Nc2nc3c([nH]2)c(=O)[nH]c(=O)n3C)cc1	1%	12%	13µM*	-1%	nt	3%
COc1ccc(NC(=S)N/N=C2\CC(C)(C)Oc3ccc(O)cc32)cc1	16%	?	-2%	?	9%	?
Fc1cccc(Cn2cc(C(=S)N3CCCCC3)c3ccccc32)c1	?	-8%	?	-9%	0%	12µM*
CSc1ccccc1C(=O)NCCOc1cccc(C)c1	-2%	-6%	2%	-1%	1%	-32%[1.15 µM]
CCOc1ccc(S(=O)(=O)N2CCCC(C(=O)NCc3cccnc3)C2)cc1 (stereo unspecified)	14%	-4%	35%	-6%	-1%	1%
CC(C)CCN1CCN(Cc2cccn2-c2ccccn2)CC1CCO (stereo unspecified)	12%	21%	10%	0%	2%	-3%
CCCCC(CC)CNC(=O)C(=O)c1ccccc1NC(C)=O (stereo unspecified)	-11%	21%	?	?	10%	?
CCCCS(=N)(=O)CC[C@H](N)C(=O)O (stereo partly specified)	nt	nt	nt	nt	-6%	nt
COc1ccc(NS(=O)(=O)c2cc(NC(=O)CC(C)(C)C)ccc2N2CCCC2)cc1	17%	-25%	13µM*	1%	nt	10µM*
COC(=O)c1cccc(NC(=O)c2cccnc2C(=O)O)c1C	-12%	20%	19%	0%	3%	18%
O=C(COC(=O)COc1ccc(Cl)cc1Br)NCc1cccs1	1%	8%	27%	-16%	-8%	17%
COc1cccc(NC(=O)NCc2ccccn2)c1	-5%	-1%	2.1µM*	-4%	3%	23%
